Screens: PubChem, several laboratories
LMP1 NFkB inh: reduces LMP1-driven NF-kappaB luciferase signal | 350,000 compounds, 0.69% hits | inhibition, % at 12.5 µM | LMP1-induced NF-kappaB luciferase reporter cells, luminescence; in the data active = inhibition above about 41%; inconclusive = no clear call, values can overlap the other calls;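 note: 0% = neutral control wells and 100% = reference inhibitor control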
TROY NFkB inh: inhibitors of TROY-dependent NF-kB signaling | Q293 LMP1-TROYcd NF-kB luciferase reporter, 4 h | inhibition, % at 10 µM | 360,000 compounds, 0.98% hits | AID 1347056;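 active = compounds whose plate-normalised and pattern-corrected inhibition of the luciferase reporter signal at the single screening dose is 50% or more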
EWS-Fli inh: blocks EWS/Fli oncoprotein-driven transcription; A673 NR0B1-luciferase reporter, viability-normalised; inhibition, % at 12.6 µM; 350,000 compounds, 0.67% hits; AID 651661;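 active = mean inhibition of at least 50% after viability correction, with every replicate also passing that limit; inconclusive = mean reaches 50% but only one of two replicates passes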;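 note: firefly luciferase signal divided by Alamar Blue viability fluorescence both relative to DMSO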
LGR2 inh: inhibitors of bursicon-induced Drosophila LGR2 receptor cAMP signaling | 380,000 compounds, 0.35% hits | inhibition, % at 9.99 µM | AID 720647 | HEK293 LGR2, CRE-luciferase, bursicon-stimulated, 4 h;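 active = drop in luminescence signal, shown as inhibition above about 50% in the replicate tests, limit read from the data, passing the limit was not always enough; inconclusive = probably only some replicates passing the limit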;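 note: agonist challenge used bursicon conditioned medium at about half maximal strength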
TWEAK Fn14 block: TWEAK-Fn14 signaling inhibition. 360,000 compounds, 2% hits. inhibition, % at 10 µM. TWEAK-stimulated Fn14 reporter cells, luciferase luminescence, 8 h; in the data active = inhibition above about 50%
Active calls of the source: *; ? = inconclusive; . = no result shown. The list is not random: actives were taken first. Their share in the collection is about 2.6%.

SMILES	LMP1 NFkB inh	TROY NFkB inh	EWS-Fli inh	LGR2 inh	TWEAK Fn14 block
COc1ccc(N2C3=[N+](CC2(C)O)c2ccccc2CC3)cc1 (configuration not stated)	69.3*	-20.8	1.1	-40.6	-27.7
COc1cc(-c2csc(N3CCOCC3)n2)cc(OC)c1OC	-3.8	-15.2	.	-11.0	-6.9
COc1ccc2c3c(n(C)c2c1)[C@H](CO)NCC31CN(S(=O)(=O)c2cccc(F)c2)C1	.	.	-7.0	4.0	.
O=C(O)c1cccc(NC(=O)c2cn(-c3ccccc3)nc2-c2ccc(F)cc2)c1	81.8*	-31.0	-2.7	-18.2	36.8
CCN1CCN(C(=O)CN2C(=O)c3ccccc3S2(=O)=O)CC1	-35.9	61.7*	-43.3	-94.8	28.1
COc1ccc(C(NC(C)=O)c2cc(Cl)c3cccnc3c2O)cc1OC (configuration not stated)	-5.3	-1.1	9.5	-11.0	10.1
CCN(CC)c1ccc2nc3ccccc3[n+](CC)c2c1	1.3	25.1	.	.	64.1*
C[C@@H]1CN([C@@H](C)CO)S(=O)(=O)c2ccc(-c3ccc(F)cc3)cc2O[C@H]1CN(C)C(=O)Nc1ccccc1F	.	.	6.4	7.2	.
CCOC(=O)c1c(NC(=O)CSc2nnc(-c3c[nH]c4ccccc34)n2C)sc2c1CCCC2	-15.4	27.1	15.6	-0.7	56.2*
COc1ccc(-c2nn(-c3ccccc3)cc2/C=N/NC(=O)c2cccc(S(=O)(=O)Nc3ccccc3Cl)c2)cc1	-7.2	16.3	-13.6	0.0	56.2*
C[C@H](CO)N1C[C@H](C)[C@@H](CN(C)Cc2ccc(C(=O)Nc3ccccc3N)cc2)Oc2ccc(N(C)C)cc2C1=O	.	.	?	15.7	.
Fc1ccccc1/C=N/n1cc(-c2ccccc2)[nH]c1=S	-5.6	23.4	19.7	-34.4	-0.9
O=C(COc1ccccc1Cl)Nc1nc(-c2ccncc2)cs1	10.7	36.5	-6.6	26.4	52.9*
C[C@H](CO)N1C[C@H](C)[C@@H](CN(C)Cc2ccc(C(=O)Nc3ccccc3N)cc2)Oc2ccc(NC(=O)Nc3ccc(F)cc3)cc2C1=O	.	.	6.1	3.7	.
CCc1ccc(C(=O)Nc2nc(C)cs2)s1	13.8	14.2	41.5	8.7	62.8*
CCC(C)(C)c1ccc2c(c1)C(=O)c1ccccc1C2=O	-14.9	48.0	.	-39.4	61.1*
N=c1n(Cc2ccccc2)c2ccccc2n1CC(O)COc1ccc(Cl)cc1Cl (configuration not stated)	-13.4	60.0*	61.5*	101.3*	28.9
COc1ccc(NC(=O)N(C)C[C@@H]2OCc3ccccc3-c3c(n(C)c4ccccc34)C(=O)N([C@@H](C)CO)C[C@H]2C)cc1	.	.	12.3	6.1	.
Cc1ccn2c(c1)nc(=S)n2C(=O)c1ccccc1	49.4*	74.2*	70.7*	.	98.4*
CCCNC(=O)N1C[C@@H](C)[C@@H](OC)CN(C)C(=O)c2cc(NS(C)(=O)=O)ccc2OC[C@@H]1C	.	.	-14.7	-4.3	.
c1ccc(-c2nnc(SCc3ccncc3)o2)cc1	-5.2	-46.8	-47.9	-19.8	-44.8
O=c1oc2ccccc2cc1-c1cn2cccnc2n1	28.6	-27.8	.	.	21.1
O=C(O)c1ccc(N/N=C/c2ccc(-c3ccccc3Cl)o2)cc1	-64.1	14.1	-50.1	-27.0	51.4*
Cc1cc(C)cc(S(=O)(=O)c2cnc3ccccc3n2)c1	-0.5	5.6	2.9	47.0	39.1
Clc1ccccc1-c1nc(-c2ccccc2)n[nH]1	-2.7	-68.0	.	.	0.7
SMILES	LMP1 NFkB inh	TROY NFkB inh	EWS-Fli inh	LGR2 inh	TWEAK Fn14 block
CC(C)NC(=O)N1[C@@H](C#N)[C@@H](c2ccc(-c3ccc(F)cc3)cc2)[C@@H]1CO	.	.	-0.8	4.8	.
COc1ccc(CN(C)C[C@@H]2Oc3c(NS(=O)(=O)c4cn(C)cn4)cccc3C(=O)N([C@@H](C)CO)C[C@H]2C)cc1	.	.	3.0	-11.9	.
Cc1ccc(NC(=S)c2nc3ccccc3s2)cc1	-15.8	54.6*	.	.	77.7*
COc1ccc2c3c(n(C)c2c1)[C@@H](CO)N(C(=O)c1ccncc1)CC31CN(S(C)(=O)=O)C1	.	.	-4.2	-20.7	.
O=C(Nc1ccc(N2CCOCC2)cc1)c1cnccn1	63.3*	60.1*	56.9*	70.0*	80.9*
O=S(=O)(Nc1ccc(O)c(Sc2nc3ccccc3s2)c1)c1ccc(F)cc1	-2.3	48.4	.	7.8	46.3
CSc1nc2ccc(NC(=O)c3ccccn3)cc2s1	4.1	25.9	22.3	70.7*	72.2*
CCOC(=O)c1csc(NC(=O)c2ccc(OCC)cc2)n1	15.4	0.3	53.4*	49.6	36.5
CN(CCC#N)C(=O)COC(=O)c1ccccc1C(=O)c1ccc(Cl)c([N+](=O)[O-])c1	-8.1	55.3*	45.5	.	30.1
Cc1ccccc1C(=O)N1CCC2CC1c1cc(Cl)ccc12 (configuration not stated)	1.7	81.1*	8.3	-28.0	3.6
CC(=O)c1cc2c(cc1N(C(=O)c1ccco1)C(C(=O)NC1CCCC1)c1ccccc1F)OCO2 (configuration not stated)	-8.2	-17.8	-4.1	6.1	-14.8
CCN=C1S/C(=C\c2cc(OCC)c(O)cc2Br)C(=O)N1CC	53.6*	29.3	.	-26.1	23.3
O=C(Nc1ncccc1O)c1ccc(S(=O)(=O)NCc2ccco2)cc1	42.6*	-1.6	-8.4	-1.7	-18.5
COc1cc(OC)c(OC)cc1/C=C1\CCC/C(=C\c2cc(OC)c(OC)cc2OC)C1=O	12.9	11.4	6.2	2.2	56.1*
O=C(OC[C@@H]1[C@H]2c3ccccc3OC1(CO)N=C1SCc3ccccc3CN12)c1ccccc1	.	.	8.9	.	.
COc1ccccc1OC(=O)c1cc2ccccc2oc1=O	2.2	-26.5	-2.9	-6.3	-8.1
O=C(O)CSCC(=O)Nc1ccc(-c2nc3ccccc3s2)cc1	2.5	42.3	-16.6	-19.3	71.5*
Cn1cnc(C(=O)NCc2ccc(CNC(=O)OC(C)(C)C)cc2)c1C(=O)NCc1ccc(CNC(=O)OC(C)(C)C)cc1	13.8	20.8	27.3	1.2	58.3*
COc1ccccc1-c1csc(NC(=O)c2ccc(N3C(=O)CCC3=O)cc2)n1	1.9	36.0	0.5	7.6	50.8*
O=C(C[C@H]1C[C@H]2c3cc(NC(=O)C4CCOCC4)ccc3O[C@H]2[C@@H](CO)O1)NCc1cc(F)ccc1F	.	.	-11.7	15.5	.
COc1ccc(Cn2c(N)c(C#N)c3nc4ccccc4nc32)cc1	-26.8	18.9	.	-2.1	33.3
CCCn1c(NC(=O)c2ccc(Cl)c(S(=O)(=O)N3CCCC3)c2)nc2ccccc21	2.6	34.4	.	.	60.3*
COC(=O)c1cc(OC)c(OC)cc1N=CC1=C(O)CC(C)(C)CC1=O	-4.3	-9.1	.	-20.4	56.0*
NC(=O)N/N=C/c1c(Sc2nnnn2-c2ccccc2)nc2ccccn2c1=O	17.2	-6.3	4.2	?	95.8*
COc1ccc(CN(C)C[C@H]2Oc3c(NS(=O)(=O)c4cccs4)cccc3C(=O)N([C@@H](C)CO)C[C@@H]2C)cc1	.	.	-6.7	-9.0	.
